The list is a sample of the results.
aSyn 5UTR act: Activators via SNCA 5'UTR binding, MLPCN. alpha-synuclein 5'UTR reporter, activators screen. activity score, % (tested at 7.5 µM), hits read low. 300,000 compounds, 7.1% hits. AID 1814, 2009; in the data active = activity score below about -60%
Active calls of the source: *.

SMILES | aSyn 5UTR act
O=C(Nc1ccc2c(c1)OCO2)NC1(C(F)(F)F)Oc2ccccc2O1 | -96.2*
C/C(=N\NC(=O)C(c1ccccc1)c1ccccc1)c1ccccn1 | 79.9
N#CC1=C(N)Oc2cc(N)ccc2C1c1cc(Br)cs1 (configuration not stated) | -75.3*
O=[N+]([O-])c1ccc(N=NNc2ccccc2)cc1 | -138.6*
Nc1nnc(COc2ccc(Br)cc2Br)s1 | -97.9*
c1coc(-c2nnc(-c3cccs3)o2)c1 | -98.9*
COc1cccc(-c2nc3ccc(C(=O)N4CCCC(O)C4)cc3o2)c1 (configuration not stated) | -91.3*
Cc1ccc(N=Nc2c(C)[nH]n(C(N)=S)c2=O)cc1C | -258.0*
Nc1ccc(C(=O)N/N=C/c2ccccc2)cc1 | -140.5*
COc1ccc(-c2noc(N(C)CC(=O)Nc3cccc(C(F)(F)F)c3)n2)cc1 | -76.3*
N#Cc1cc2cc3c(cc2nc1N1CCCCC1)OCCO3 | -222.1*
Clc1ccc(-c2nc3cc(CN4CCCCC4)ccc3o2)cc1 | -206.0*
COc1cc2c(cc1NC(=O)C(C)Sc1ccc(C)cc1)oc1ccccc12 (configuration not stated) | -108.7*
CC(=O)N(C)c1ccc(NC(=O)Nc2ccccc2C)cc1 | -106.8*
CC1CCCN(C(=O)COC(=O)c2n[nH]c3ccccc23)C1 (configuration not stated) | -140.0*
Cc1ccc(CNc2nc(C)cs2)cc1 | -112.1*
COc1ccc2cc(/C(C)=N/NC(=O)C3CC3)ccc2c1 | -134.6*
CC(C)c1nnc(NC(=O)c2sc3ccccc3c2Cl)s1 | -110.5*
Cc1ccc(OCc2cc(C(=O)NCC(C)(C)N3CCOCC3)no2)cc1C | -121.8*
CCOC(=O)c1c(C)[nH]c(C(=O)NCc2ccccn2)c1C | -158.9*
COc1ccc(OC)c(N/C=C/C(=O)c2ccccc2)c1 | 82.7
Cc1ccc(C(=O)Nc2cccnc2)cc1Cl | -172.5*
Cc1ccc(NC(=O)c2ccc(Cl)nc2)cc1 | -116.2*
Nc1nc(CSC(=S)N2CCOCC2)nc(Nc2ccccc2)n1 | -131.3*
Cc1cccc(-n2ncc3c(NCc4cccnc4)ncnc32)c1 | -142.3*
SMILES | aSyn 5UTR act
Cc1ccc(N=C2NC(=O)/C(=C\c3cccs3)S2)cc1C | -85.2*
O=C(CSc1nnc(C2CCCCC2)o1)Nc1ccccc1Cl | -138.2*
COc1ccc(/C=C/C(=O)c2ccccc2O)cc1 | -233.5*
Cc1ccc(-c2cc(C(=O)NCc3cnn(C)c3C)c3cc(Br)ccc3n2)cc1 | -63.9*
C(=C/c1nccc2c1[nH]c1ccccc12)/c1ccc2c(c1)OCO2 | -131.6*
CC[n+]1c(/C=C/N(C)c2ccccc2)n(-c2ccccc2)c2ccc(-c3nc4ccccc4s3)cc21 | 120.4
O=C1/C(=C\c2ccccc2)CCc2c1[nH]c1ccccc21 | -121.5*
CC1Cc2cc(S(=O)(=O)NCc3ccccc3)ccc2N1C(=O)C1CC1 (configuration not stated) | -65.2*
Cc1nc2cc(-c3ccccc3)nn2c(C)c1CCC(=O)NCc1ccco1 | 53.4
Cc1ccc2nc(-c3ccc(-c4ccccn4)s3)cn2c1 | -111.1*
O=C(Nc1ccccc1F)c1ccc2snnc2c1 | -77.4*
COc1ccc(-c2noc(-c3ccc4c(c3)OCO4)n2)cc1 | -71.5*
Cc1ccc(-c2nn(-c3ccccc3)cc2/C=N/NC(=O)CSc2nnc(C)n2-c2ccccc2)cc1 | -124.5*
O=C(c1ccc(F)cc1)c1ccc(N2CCCCC2)cc1 | -144.5*
Cn1cc(-c2nc3ccccc3[nH]2)c2ccccc21 | -124.2*
COc1ccc(C2CC(=O)c3sc(NC(C)=O)nc3C2)cc1 (configuration not stated) | -74.6*
CCC(CC)C(=O)Nc1cccc(C(=O)Nc2ccc3c(c2)OCO3)c1 | -120.7*
Clc1ccc(-n2ncc3c(NCc4cccnc4)ncnc32)cc1Cl | -86.7*
Cn1cc(Br)c(C(=O)NNC(=O)c2ccc(Cl)cc2)n1 | -94.1*
Cc1nc2ccc(NC(=O)COc3ccccc3F)cc2s1 | -132.9*
C#CCSc1nnc(-c2cccc3ccccc23)o1 | -103.9*
COc1cc(/C=C/C(=O)c2ccc(O)cc2)ccc1OCC#N | -133.5*
Cn1cc(Br)c(C(=O)Nc2ncc(Br)s2)n1 | -146.9*
Cc1cc2ncn(CCOc3ccccc3)c2cc1C | -168.2*
CC(C)(C)Cc1nnc(NC(=O)c2ccc([N+](=O)[O-])cc2)s1 | -77.3*
SMILES | aSyn 5UTR act
COC(=O)c1cnc(SCc2ccc(C)cc2)n1C | -81.4*
Cc1cccc(OCC(=O)Nc2ccc(NC(=O)c3ccco3)cc2)c1 | -66.5*
COc1cccc(NC(=O)c2cc(=O)c3ccccc3o2)c1 | -72.2*
COc1ccccc1C(=O)N/N=C(\C)c1ccc(NC(=O)Cc2ccccc2)cc1 | -104.3*
CC1(C(=O)N2CCN(Cc3ccccc3Cl)CC2)CC1(Cl)Cl (configuration not stated) | -70.6*
O=C(COc1ccc2cc(Br)ccc2c1)N1CCCC1 | -62.0*
C#CCOCCOCCOCCNc1nc(N2CCN(C(=O)CCCCCCCCCCNC(=O)Cn3cc(C[C@@H](C)O)nn3)CC2)nc(N2CCN(C(=O)CCCCCCCCCCNC(=O)[C@H](CCCN=C(N)N)n3cc(C[C@@H](C)CC)nn3)CC2)n1 | -85.4*
O=C(NCCCN1CCCC1=O)C(=O)Nc1cccc(F)c1 | -107.3*
COc1ccc2cc(-c3ccccc3)ncc2c1 | -64.9*
O=C(Nc1ccc(-c2cn3ccccc3n2)cc1)c1ccco1 | -208.5*
O=C(Nc1ccc(-c2cnco2)cc1)c1ccccc1 | -172.5*
CCC(=O)c1ccc(OCc2ccc(C(=O)OC)cc2)c(OC)c1 | -75.1*
O=C(N/N=C/c1ccco1)c1cc(-c2ccc3ccccc3c2)n[nH]1 | -75.0*
Cc1ccc(O)c(NC(=O)c2noc3c2CCc2ccccc2-3)c1 | -122.1*
CC(=O)c1cccc(Nc2nc(-c3cccnc3)cs2)c1 | -229.8*
C=CCN=C(NC#N)SCC(=O)c1cccc(OC)c1 | -104.2*
O=C(CSc1nc2ccsc2c(=O)n1NC(=O)c1ccccc1)NCc1ccco1 | -70.5*
COCn1c(-c2ccc(OC)c(OC)c2)nc2ccccc21 | -105.6*
FC(F)(F)c1ccc(NCc2ccccn2)nc1 | -166.6*
CSc1nc(-c2ccc(Cl)cc2)nn1C(=O)c1ccccc1 | -134.3*
CCc1ccc(NC(=O)c2cnc3scc(C)n3c2=O)cc1 | -246.7*
CCCCc1ccc(-c2nc(NC(=O)C3C4CCC(O4)C3C(=O)O)sc2C)cc1 (configuration not stated) | -128.3*
COc1ccc(C2=NN(C(C#N)c3ccc(OC)cc3)C(c3ccccc3)C2)cc1 (configuration not stated) | -249.7*
C(=N\n1cnnc1)/c1cccc(OCCOc2ccccc2)c1 | -64.6*
COc1cccc(N/C=C/C(=O)c2ccc(Br)cc2)c1 | -116.6*
SMILES | aSyn 5UTR act
COc1ccc(-n2ncc3c(N4CCC(C(N)=O)CC4)ncnc32)cc1 | -124.1*
O=C(Nc1ccc(Nc2ccccc2)cc1)c1ccco1 | -150.2*
CSc1ccc(/C=N/NC(=O)c2cccc(O)c2)cc1 | -166.9*
Cc1cccc(NC(=O)Nc2ccc(Cl)cc2)n1 | -99.1*
CN(C)c1ccc(NC(=S)c2ccccn2)cc1 | 97.1
S=C(Nc1ccc2c(c1)OCCO2)Nc1ccc2c(c1)OCO2 | -75.3*
O=C(NCCc1ccccc1)c1ccccc1NC(=O)C1CCCCC1C(=O)O (configuration not stated) | -146.3*
FC(F)(F)c1cnc(-c2cnc(-c3cccnc3)nc2)c(Cl)c1 | -124.3*
CSCC(=O)N1CCC(n2nccc2NC(=O)c2ccc3c(c2)OCO3)CC1 | -109.8*
CCCCN(C)C(=O)c1cc2cc3ccc(OC)cc3nc2o1 | -114.1*

High-throughput results (PubChem BioAssay)
